{"source": "PubChem BioAssay (EPA / NIEHS)", "note": "Results filed as inconclusive are left out. Where a structure was tested more than once in an assay, its records may differ in their call. Calls of active or inactive are those of the source. How the source made its calls: active means hit-call score of the fitted dose curve at least 0.9, where 1 is the maximum; inconclusive means response in the unintended direction; inactive means score below 0.9.", "data": [{"test": "ATG_M_06_TRANS: Attagene TRANS-FACTORIAL HepG2 Assay for M06 Transcription Factor (Internal Marker) (AID 2282983);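 on AC50: potency for rise in reporter mRNA above DMSO baseline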", "conditions": "HepG2 Attagene TRANS M06 internal marker reporter", "method": "ATG_TRANS is a cell-based, multiplexed-readout assay that uses HepG2, a human liver cell line, with measurements taken at 24 hours after chemical dosing in a 24-well plate.ATG_M_06_TRANS is one of 30 assay component(s) measured or calculated from the ATG_TRANS assay. It is designed to make measurements of mRNA induction, a form of inducible reporter, as detected with fluorescence intensity signals by Reverse transcription polymerase chain reaction (RT-PCR) and Capillary electrophoresis technology.Data from the assay component ATG_M_06_TRANS was analyzed into 1 assay endpoint. This assay endpoint, ATG_M_06_TRANS, was analyzed in the positive analysis fitting direction relative to DMSO as the negative control and baseline of activity. Using a type of inducible reporter, measures of mRNA for gain-of-signal activity can be used to understand the background control at the transcription factor-level as they relate to the gene . Furthermore, this assay endpoint can be referred to as a secondary readout, because this assay has produced multiple assay endpoints where this one serves a background control function. To generalize the intended target to other relatable targets, this assay endpoint is annotated to the background measurement intended target family, where the subfamily is internal marker.\nHuman liver HepG2 cells are transiently transfected with multiple reporter transcription units (MRTUs) in 6-well plates using FuGene 6 reagent (Roche; 3 ml FuGene/1 mg DNA). The MRTU constructs are regulated by a cis-regulating element (promoter). […] A major difference between the CIS and TRANS system is that in CIS activities of endogenous TFs are measured, whereas the TRANS assay evaluates changes in activities of exogenous, chimeric NR-Gal4 proteins. […] At the end of 24 hour incubation, total RNA was isolated using TriZol reagent (Invitrogen). The isolated RNA is then reverse-transcribed using oligo(dT) primer and Mo-MLV reverse transcriptase (Invitrogen) with DNAse I (Ambion) treatment for 30 min. The one-tenth of the produced cDNA was amplified by PCR using Taq DNA polymerase (Invitrogen) and two reporter sequence-specific primers. The PCR products were fluorescently labeled by primer extension with 6-arboxyfluorescein (6-FAM) 5'-labeled reporter sequence-specific primer (2 min at 95 C, 20 s at 68 C and 10 min at 72 C) and these products were digested with 5U of HpaI (New England Biolabs) for 2h at 37 C. The fragments were purified using Qiaquick PCR columns (Qiagen), analyzed on an ABI 3130xL genetic analyzer (Applied Biosystems) with peak positions identified by using a set of X-rhodamine (ROX)-labeled MapMarker1000 molecular weight standards (BioVentures). The raw capillary electrophoresis data was processed using Attagraph software (Attagene).", "values": [{"smiles": "N[C@@H](Cc1cc(I)c(Oc2ccc(O)c(I)c2)c(I)c1)C(=O)O", "outcome": "inactive"}, {"smiles": "O=C(c1ccccc1)C1CCCCC1", "outcome": "inactive"}, {"smiles": "COCCO", "outcome": "inactive"}, {"smiles": "CC(C)(c1ccc(O)cc1)c1ccc(O)cc1", "outcome": "inactive"}, {"smiles": "CCOC(=O)c1ccc(O)cc1", "outcome": "inactive"}, {"smiles": "C[C@]12CC[C@@H]3c4ccc(O)cc4C[C@@H](CCCCCCCCCS(=O)CCCC(F)(F)C(F)(F)F)[C@H]3[C@@H]1CC[C@@H]2O", "note": "(stereo not given in full)", "outcome": "inactive"}, {"smiles": "CCCN(CCC)C(=O)SCC", "outcome": "inactive"}, {"smiles": "CC(C)CCCCCCc1ccc(O)cc1", "outcome": "inactive", "AC50": "50.3 µM (active)"}, {"smiles": "c1ccc2[nH]c(-c3cscn3)nc2c1", "outcome": "inactive"}, {"smiles": "COC(=O)c1ccccc1C(=O)O", "outcome": "inactive"}, {"smiles": "c1ccc(Nc2ccccc2)cc1", "outcome": "inactive"}, {"smiles": "C[C@]12C[C@H](O)[C@H]3[C@@H](CCC4=CC(=O)CC[C@@]43C)[C@@H]1CC[C@@H]2C(=O)CO", "outcome": "inactive"}, {"smiles": "CC(=O)[C@H]1CC[C@H]2[C@@H]3CCC4=CC(=O)CC[C@]4(C)[C@H]3CC[C@]12C", "outcome": "inactive"}, {"smiles": "CC(=O)S[C@@H]1CC2=CC(=O)CC[C@]2(C)[C@H]2CC[C@@]3(C)[C@@H](CC[C@@]34CCC(=O)O4)[C@H]12", "outcome": "inactive"}, {"smiles": "S=C(S)NCCNC(=S)S.[Mn+2].[S-]C([S-])=NCCN=C([S-])[S-].[Zn+2]", "outcome": "inactive"}, {"smiles": "CCOC(=O)COc1cc(-n2ncc(C(F)(F)F)c(C)c2=O)c(F)cc1Cl", "outcome": "inactive"}, {"smiles": "CCCOC(=O)c1ccc(C(=O)OCCC)nc1", "outcome": "inactive"}, {"smiles": "O=C(c1ccc(O)cc1O)c1ccc(O)cc1O", "outcome": "inactive"}, {"smiles": "CCCN(CCC)c1c([N+](=O)[O-])cc(C(F)(F)F)c(N)c1[N+](=O)[O-]", "outcome": "inactive"}, {"smiles": "COC(=O)c1ccc(I)cc1S(=O)(=O)NC(=O)Nc1nc(C)nc(OC)n1", "outcome": "inactive"}, {"smiles": "CCCCCCC(C)OC(=O)COc1nc(F)c(Cl)c(N)c1Cl", "note": "(stereo not given)", "outcome": "inactive"}, {"smiles": "CCCCOCCOCCOCc1cc2c(cc1CCC)OCO2", "outcome": "inactive"}, {"smiles": "CN(C)C(=O)Nc1ccc(Cl)c(Cl)c1", "outcome": "inactive"}, {"smiles": "Oc1ccc(C(c2ccc(O)cc2)C(Cl)(Cl)Cl)cc1", "outcome": "inactive"}, {"smiles": "COC(=O)c1c(Cl)nn(C)c1S(=O)(=O)NC(=O)Nc1nc(OC)cc(OC)n1", "outcome": "inactive"}, {"smiles": "COc1nc(C)nc(NC(=O)NS(=O)(=O)c2ccccc2OCCCl)n1", "outcome": "inactive"}, {"smiles": "N#CSCSc1nc2ccccc2s1", "outcome": "inactive"}, {"smiles": "CC(C)(C)[C@@H](O)[C@@H](Cc1ccc(Cl)cc1)n1cncn1", "outcome": "inactive"}, {"smiles": "C#C[C@]1(O)CC[C@H]2[C@@H]3CCC4=CC(=O)CC[C@@H]4[C@H]3CC[C@@]21CC", "outcome": "inactive"}, {"smiles": "CCOC(=O)NCCOc1ccc(Oc2ccccc2)cc1", "outcome": "inactive"}, {"smiles": "CCN(CC)C(=O)c1cccc(C)c1", "outcome": "inactive"}, {"smiles": "S=C([S-])NCCNC(=S)[S-].[Mn+2]", "outcome": "inactive"}, {"smiles": "CCSC(=O)N(CC(C)C)CC(C)C", "outcome": "inactive"}, {"smiles": "C=CCOC(Cn1ccnc1)c1ccc(Cl)cc1Cl", "note": "(stereo not given)", "outcome": "inactive"}, {"smiles": "CSC(=O)c1cccc2nnsc12", "outcome": "inactive"}, {"smiles": "CCCCC(CC)COC(=O)c1ccccc1C(=O)O", "note": "(stereo not given)", "outcome": "inactive"}, {"smiles": "CCNc1nc(N)nc(Cl)n1", "outcome": "inactive"}, {"smiles": "C#CCOC(=O)[C@@H](C)Oc1ccc(Oc2ncc(Cl)cc2F)cc1", "outcome": "inactive"}, {"smiles": "COC(=O)CSc1cc(N=c2sc(=O)n3n2CCCC3)c(F)cc1Cl", "outcome": "inactive"}]}]}
